Outcome and AC50 data for twelve compounds are collected here from PubChem BioAssay (EPA / NIEHS).

Experiment [1] in a line: ATG_NFI_CIS: Attagene CIS-FACTORIAL HepG2 Assay for human Nuclear Factor I (NFI) (AID 2282989). As to conditions: HepG2 cis-regulatory reporter, NFI response element transcription; actives raise or lower the signal. The essentials: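 Multiplexed cis-reporter system in human HepG2 cells reports native TF activity as reporter mRNA induction 24 h post-dose. Fragments labelled with 6-FAM, HpaI-digested and resolved by capillary electrophoresis; activity fitted both directions versus DMSO.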

The target of experiment [2] is Myc proto-oncogene protein (Homo sapiens) (UniProt P01106). Description: ATG_Myc_CIS: Attagene CIS-FACTORIAL HepG2 Assay for human Myelocytomatosis (Myc) Proto-Oncogene Transcription Factor (AID 2282990). As to conditions: HepG2, Attagene cis-reporter transcription factor activity; actives raise or lower the signal. The method in brief: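 Fluorescence intensity of reporter-specific cDNA fragments, separated by capillary electrophoresis, gives the signal. Transfected HepG2 cells carrying cis-promoter reporter constructs are incubated with compound for 24 h; DMSO serves as baseline.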

A short description of experiment [3]: ATG_NRF2_ARE_CIS: Attagene CIS-FACTORIAL HepG2 Assay for human Nuclear Factor Erythroid 2 Related Factor 2 (NFR2) response to Antioxidant Response Elements (ARE) (AID 2282992).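 As to AC50: reporter mRNA level measured by RT-PCR and capillary electrophoresis fluorescence.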 The note with it: HepG2 Attagene ARE/NRF2 reporter, transcription factor activity; actives raise or lower the signal. The method in brief: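 Transient MRTU transfection of HepG2; 24 h compound exposure; TriZol RNA, RT with oligo(dT), PCR, 6-FAM primer extension, HpaI cut, CE. Bidirectional fit vs DMSO.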

The nature of experiment [4]: ATG_Oct_MLP_CIS: Attagene CIS-FACTORIAL HepG2 Assay for human Octamer-Binding Transcription Factor (Oct) (AID 2282993). As to conditions: HepG2 Attagene cis-factorial Oct reporter, mRNA; actives raise or lower the signal. The essentials:
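After 24 h compound exposure, transfected HepG2 cells were lysed for total RNA; reporter-specific cDNA was PCR-amplified, fluorescently labelled and sized by capillary electrophoresis. Bidirectional curve fitting used DMSO as baseline.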

Experiment [5] addresses Cellular tumor antigen p53 (Homo sapiens) (UniProt P04637). Description: ATG_p53_CIS: Attagene CIS-FACTORIAL HepG2 Assay for human p53 Transcription Factor (AID 2282994). As to conditions: HepG2 p53 cis-element reporter, Attagene mRNA; actives raise or lower the signal. The method in brief: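 HepG2, transient MRTU transfection (cis promoter elements, endogenous TFs); 24 h dosing; RNA isolation, RT-PCR, 6-FAM primer extension, HpaI digest, CE fluorescence; bidirectional fit vs DMSO.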

Experiment [6] deals with human Peroxisome Proliferator-activated Receptor alpha (PPARa), PPARA (gene 5465) (UniProt Q07869). Put plainly: ATG_PPARa_TRANS: Attagene TRANS-FACTORIAL HepG2 Assay for human Peroxisome Proliferator-activated Receptor alpha (PPARa) (AID 2283001; active = hit-call score of the fitted dose curve at least 0.9, where 1 is the maximum;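 as to AC50: potency for gain of reporter signal over DMSO so agonist or activator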). The method in brief:
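Measures transcriptional activity of an exogenous chimeric PPARa-Gal4 protein in transiently transfected HepG2 cells after 24 h dosing. Reporter mRNA quantified via RT-PCR and capillary electrophoresis; DMSO served as negative control.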

In experiment [7] the target is human Peroxisome Proliferator-activated Receptor delta (PPARd), PPARD (gene 5467) (UniProt Q03181). Description: ATG_PPARd_TRANS: Attagene TRANS-FACTORIAL HepG2 Assay for human Peroxisome Proliferator-activated Receptor delta (PPARd) (AID 2283002; active = hit-call score of the fitted dose curve at least 0.9, where 1 is the maximum). The essentials: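 Fluorescence from capillary electrophoresis of labelled RT-PCR reporter fragments gives the signal; DMSO sets baseline. Cells: HepG2 transiently carrying GAL4-UAS reporter units plus chimeric nuclear receptor-Gal4 proteins, exposed to chemicals for 24 h.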

Experiment [8] has as its target Peroxisome proliferator-activated receptor gamma (Homo sapiens) (UniProt P37231). Put plainly: ATG_PPARg_TRANS: Attagene TRANS-FACTORIAL HepG2 Assay for human Peroxisome Proliferator-activated Receptor-gamma (PPARg) (AID 2283007; active = hit-call score of the fitted dose curve at least 0.9, where 1 is the maximum). The essentials: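 Gain-of-signal endpoint relative to DMSO, derived from reporter mRNA levels quantified by RT-PCR and capillary electrophoresis. Cells were HepG2 transiently expressing a chimeric NR-Gal4 construct with GAL4-UAS reporters, exposed to chemicals for 24 h.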

The target in experiment [9] is Nuclear receptor subfamily 1 group I member 2 (Homo sapiens) (UniProt O75469). Put plainly: ATG_PXR_TRANS: Attagene TRANS-FACTORIAL HepG2 Assay for human Pregnane X Receptor (PXR) (AID 2283008; active = hit-call score of the fitted dose curve at least 0.9, where 1 is the maximum). The method in brief:
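Read-out is fluorescence of labelled reporter cDNA fragments separated by capillary electrophoresis after RT-PCR and HpaI digestion. Source: HepG2 cells carrying PXR-GAL4/UAS reporter constructs, treated 24 h; activity fitted upward relative to DMSO.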

The target of experiment [10] is human RAR-related Orphan Receptor beta (RORb), RORB (gene 6096) (UniProt Q92753). Put plainly: ATG_RORb_TRANS: Attagene TRANS-FACTORIAL HepG2 Assay for human RAR-related Orphan Receptor beta (RORb) (AID 2283010; active = hit-call score of the fitted dose curve at least 0.9, where 1 is the maximum). The method in brief: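 HepG2 cells were transiently transfected with multiplexed GAL4-UAS reporter units expressing chimeric nuclear receptor–GAL4 proteins, then dosed for 24 h. Reporter mRNA was quantified by RT-PCR with fluorescent labelling and capillary electrophoresis; gain of signal was fitted relative to DMSO.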

The target of experiment [11] is human RAR-related Orphan Receptor gamma (RORg), RORC (gene 6097) (UniProt P51449). Put plainly: ATG_RORg_TRANS: Attagene TRANS-FACTORIAL HepG2 Assay for human RAR-related Orphan Receptor gamma (RORg) (AID 2283011; active = hit-call score of the fitted dose curve at least 0.9, where 1 is the maximum). The essentials:
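Reporter transcripts from a transfected RORg-GAL4 chimera in HepG2 cells were quantified 24 h after dosing by RT-PCR, 6-FAM labelling, HpaI digestion and capillary electrophoresis; increases over DMSO baseline were fitted.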

Experiment [12] has as its target Retinoic acid receptor alpha (Homo sapiens) (UniProt P10276). Description: ATG_RARa_TRANS: Attagene TRANS-FACTORIAL HepG2 Assay for human Retinoic Acid Receptor alpha (RARa) (AID 2283005; active = hit-call score of the fitted dose curve at least 0.9, where 1 is the maximum). The method in brief:
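HepG2 transiently transfected with multiplex GAL4-UAS reporter units including a human RARa–GAL4 chimera; 24 h compound exposure. Reporter mRNA quantified by RT-PCR, 6-FAM labeling and capillary electrophoresis; gain of signal versus DMSO.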

The target of experiment [13] is human Retinoic Acid Receptor gamma (RARg), RARG (gene 5916) (UniProt P13631). Description: ATG_RARg_TRANS: Attagene TRANS-FACTORIAL HepG2 Assay for human Retinoic Acid Receptor gamma (RARg) (AID 2283009; active = hit-call score of the fitted dose curve at least 0.9, where 1 is the maximum). The essentials:
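HepG2 cells transiently transfected with multiplexed reporter units expressing chimeric RARg-GAL4 and GAL4-UAS-driven reporters; 24 h compound exposure. Reporter mRNA quantified by RT-PCR with fluorescent labelling and capillary electrophoresis; gain-of-signal fitted relative to DMSO baseline.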

A short description of experiment [14]: BSK_3C_uPAR: BioMAP Diversity Plus: 3C Assay for Urokinase-type plasminogen activator receptor (uPAR) Biomarker Activity (AID 2282998). The note with it: BioMAP 3C HUVEC, uPAR biomarker ELISA; actives raise or lower the signal. The method in brief:
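Values derive from bidirectional curve fitting relative to DMSO, which served as baseline of activity. uPAR was measured by ELISA in human umbilical vein endothelial primary cultures 24 h after compound addition.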

Experiment [15] can be described thus: BSK_3C_VCAM1: BioMAP Diversity Plus: 3C Assay for Vascular cell adhesion molecule 1 (VCAM1) Biomarker Activity (AID 2282999). The note with it: BioMAP 3C HUVEC, VCAM1 ELISA, cytokine-stimulated; actives raise or lower the signal. The essentials:
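Human umbilical vein endothelial cells (3C system), biomarker read by ELISA 24 h after dosing; bidirectional fit against DMSO baseline. Cytotoxicity tracked by SRB total-protein staining in parallel cultures at biomarker time.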
(ELISA stands for enzyme-linked immunosorbent assay.)

A short description of experiment [16]: BSK_4H_Eotaxin3: BioMAP Diversity Plus: 4H Assay for Eotaxin 3 Biomarker Activity (AID 2283000).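 Also: CCL26 protein level quantified by ELISA in parallel with SRB cytotoxicity check.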 As to conditions: primary human endothelial cells (HUVEC); actives raise or lower the signal. The method in brief: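 Human umbilical vein endothelial cells (BSK_4H system) dosed with test chemical; Eotaxin-3 (CCL26) measured by ELISA 24 h after dosing. Bidirectional curve fitting relative to DMSO negative control as baseline.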

Read-out in experiment [17]: Intercellular Adhesion Molecule 1 (ICAM1), ICAM1 (gene 3383)
Description: BSK_3C_ICAM1: BioMAP Diversity Plus: 3C Assay for Intercellular Adhesion Molecule 1 (ICAM1) Biomarker Activity (AID 2283003). The note with it: primary human endothelial cells (HUVEC); actives raise or lower the signal. The essentials:
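Primary human umbilical vein endothelial cells in the BioMAP 3C system were exposed to chemicals for 24 h, then ICAM-1 was quantified by ELISA. Activity was fitted bidirectionally against the DMSO negative control baseline.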

SMILES strings stand for the structures. Results filed as inconclusive are left out. Active and inactive are the calls of the source. The calls were made as follows, unless noted: active = hit-call score of the fitted dose curve at least 0.9, where 1 is the maximum; inactive = score below 0.9.

Myc proto-oncogene protein (Homo sapiens), sequence (P01106 whole entry, looked up, the tested form may be a part): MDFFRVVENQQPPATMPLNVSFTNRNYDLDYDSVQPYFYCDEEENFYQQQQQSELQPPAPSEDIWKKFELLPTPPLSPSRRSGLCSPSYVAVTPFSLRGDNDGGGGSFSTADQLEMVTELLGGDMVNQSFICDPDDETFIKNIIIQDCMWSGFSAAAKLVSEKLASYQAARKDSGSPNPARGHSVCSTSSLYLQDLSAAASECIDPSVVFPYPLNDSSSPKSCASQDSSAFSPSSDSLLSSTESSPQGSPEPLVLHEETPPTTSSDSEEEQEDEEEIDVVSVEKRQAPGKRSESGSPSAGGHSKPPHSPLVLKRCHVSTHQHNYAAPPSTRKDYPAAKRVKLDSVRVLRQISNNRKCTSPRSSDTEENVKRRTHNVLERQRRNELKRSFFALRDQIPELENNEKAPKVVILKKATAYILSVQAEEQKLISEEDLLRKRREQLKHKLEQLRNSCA
human Peroxisome Proliferator-activated Receptor alpha (PPARa), PPARA (gene 5465), sequence (Q07869 whole entry, looked up, the tested form may be a part): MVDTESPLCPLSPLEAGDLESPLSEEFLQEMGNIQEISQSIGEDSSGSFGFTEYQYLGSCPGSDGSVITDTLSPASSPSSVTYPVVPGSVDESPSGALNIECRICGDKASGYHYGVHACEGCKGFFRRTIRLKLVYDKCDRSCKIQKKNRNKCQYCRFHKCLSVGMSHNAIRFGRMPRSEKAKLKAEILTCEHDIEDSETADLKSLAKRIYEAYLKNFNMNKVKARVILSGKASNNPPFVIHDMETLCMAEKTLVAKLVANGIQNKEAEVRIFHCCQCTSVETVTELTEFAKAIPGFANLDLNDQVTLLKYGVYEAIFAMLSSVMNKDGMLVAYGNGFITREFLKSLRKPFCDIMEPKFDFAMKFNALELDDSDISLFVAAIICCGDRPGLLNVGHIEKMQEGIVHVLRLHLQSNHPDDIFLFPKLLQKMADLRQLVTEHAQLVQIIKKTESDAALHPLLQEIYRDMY
human RAR-related Orphan Receptor beta (RORb), RORB (gene 6096), sequence (Q92753 whole entry, looked up, the tested form may be a part): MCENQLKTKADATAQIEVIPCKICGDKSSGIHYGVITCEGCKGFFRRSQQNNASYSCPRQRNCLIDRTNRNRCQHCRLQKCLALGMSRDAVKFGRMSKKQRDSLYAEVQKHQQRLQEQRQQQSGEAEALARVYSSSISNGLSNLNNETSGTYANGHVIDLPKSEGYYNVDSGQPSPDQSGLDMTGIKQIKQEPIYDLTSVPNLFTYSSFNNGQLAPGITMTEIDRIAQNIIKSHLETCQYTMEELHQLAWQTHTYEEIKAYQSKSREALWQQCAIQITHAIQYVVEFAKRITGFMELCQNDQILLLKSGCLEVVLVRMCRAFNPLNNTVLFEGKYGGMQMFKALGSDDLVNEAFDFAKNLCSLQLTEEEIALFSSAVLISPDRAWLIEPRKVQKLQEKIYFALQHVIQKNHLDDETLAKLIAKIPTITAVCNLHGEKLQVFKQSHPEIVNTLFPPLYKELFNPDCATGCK
Cellular tumor antigen p53 (Homo sapiens), sequence (P04637 whole entry, looked up): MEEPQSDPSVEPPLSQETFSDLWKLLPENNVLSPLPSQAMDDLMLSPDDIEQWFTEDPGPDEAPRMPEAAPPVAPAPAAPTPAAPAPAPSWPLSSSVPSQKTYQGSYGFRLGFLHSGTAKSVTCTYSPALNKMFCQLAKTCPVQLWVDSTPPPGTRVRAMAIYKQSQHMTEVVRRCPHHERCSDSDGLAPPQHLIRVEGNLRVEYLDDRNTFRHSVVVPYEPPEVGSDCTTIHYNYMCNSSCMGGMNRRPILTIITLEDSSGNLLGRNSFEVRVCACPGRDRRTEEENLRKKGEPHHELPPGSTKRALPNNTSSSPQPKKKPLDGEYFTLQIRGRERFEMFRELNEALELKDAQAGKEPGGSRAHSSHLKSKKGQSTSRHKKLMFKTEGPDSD
human RAR-related Orphan Receptor gamma (RORg), RORC (gene 6097), sequence (P51449 whole entry, looked up, the tested form may be a part): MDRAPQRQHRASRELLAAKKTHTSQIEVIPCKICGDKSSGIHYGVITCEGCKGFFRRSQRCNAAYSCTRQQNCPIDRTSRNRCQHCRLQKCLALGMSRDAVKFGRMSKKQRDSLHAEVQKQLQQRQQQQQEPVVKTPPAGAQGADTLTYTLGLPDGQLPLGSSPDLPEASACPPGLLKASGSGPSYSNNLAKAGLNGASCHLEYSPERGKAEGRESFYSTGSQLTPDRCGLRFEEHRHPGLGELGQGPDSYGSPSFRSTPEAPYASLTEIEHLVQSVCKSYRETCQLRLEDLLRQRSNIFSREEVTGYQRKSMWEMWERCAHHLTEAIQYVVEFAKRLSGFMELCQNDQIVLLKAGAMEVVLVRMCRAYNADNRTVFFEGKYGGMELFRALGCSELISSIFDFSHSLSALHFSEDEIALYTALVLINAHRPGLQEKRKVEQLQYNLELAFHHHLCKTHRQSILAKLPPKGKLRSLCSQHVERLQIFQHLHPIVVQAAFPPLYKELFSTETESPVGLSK
Peroxisome proliferator-activated receptor gamma (Homo sapiens), sequence (P37231 whole entry, looked up, the tested form may be a part): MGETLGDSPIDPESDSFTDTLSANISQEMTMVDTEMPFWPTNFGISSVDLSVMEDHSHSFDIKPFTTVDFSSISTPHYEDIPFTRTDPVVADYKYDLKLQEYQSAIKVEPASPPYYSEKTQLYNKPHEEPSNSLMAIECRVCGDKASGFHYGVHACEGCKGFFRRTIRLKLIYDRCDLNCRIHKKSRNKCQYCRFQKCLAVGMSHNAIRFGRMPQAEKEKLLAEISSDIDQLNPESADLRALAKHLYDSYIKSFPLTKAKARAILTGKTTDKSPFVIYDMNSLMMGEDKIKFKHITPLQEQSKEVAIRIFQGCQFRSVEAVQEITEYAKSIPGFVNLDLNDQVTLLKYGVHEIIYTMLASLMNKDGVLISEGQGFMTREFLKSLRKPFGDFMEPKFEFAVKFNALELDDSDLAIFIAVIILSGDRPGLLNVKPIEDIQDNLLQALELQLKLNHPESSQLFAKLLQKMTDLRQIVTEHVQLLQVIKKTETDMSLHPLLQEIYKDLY
human Peroxisome Proliferator-activated Receptor delta (PPARd), PPARD (gene 5467), sequence (Q03181 whole entry, looked up, the tested form may be a part): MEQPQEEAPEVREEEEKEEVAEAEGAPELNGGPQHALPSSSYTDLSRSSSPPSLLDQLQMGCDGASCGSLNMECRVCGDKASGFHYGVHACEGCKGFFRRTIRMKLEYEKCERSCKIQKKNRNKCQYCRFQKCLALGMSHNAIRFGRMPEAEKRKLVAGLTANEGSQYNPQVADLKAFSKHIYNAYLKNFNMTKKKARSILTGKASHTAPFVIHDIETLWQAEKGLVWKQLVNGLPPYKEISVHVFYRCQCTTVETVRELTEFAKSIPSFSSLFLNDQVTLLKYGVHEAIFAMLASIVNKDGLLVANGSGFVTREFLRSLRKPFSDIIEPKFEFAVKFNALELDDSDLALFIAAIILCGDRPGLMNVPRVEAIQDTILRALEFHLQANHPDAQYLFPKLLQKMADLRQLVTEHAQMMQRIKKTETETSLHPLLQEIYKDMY
Nuclear receptor subfamily 1 group I member 2 (Homo sapiens), sequence (O75469 whole entry, looked up, the tested form may be a part): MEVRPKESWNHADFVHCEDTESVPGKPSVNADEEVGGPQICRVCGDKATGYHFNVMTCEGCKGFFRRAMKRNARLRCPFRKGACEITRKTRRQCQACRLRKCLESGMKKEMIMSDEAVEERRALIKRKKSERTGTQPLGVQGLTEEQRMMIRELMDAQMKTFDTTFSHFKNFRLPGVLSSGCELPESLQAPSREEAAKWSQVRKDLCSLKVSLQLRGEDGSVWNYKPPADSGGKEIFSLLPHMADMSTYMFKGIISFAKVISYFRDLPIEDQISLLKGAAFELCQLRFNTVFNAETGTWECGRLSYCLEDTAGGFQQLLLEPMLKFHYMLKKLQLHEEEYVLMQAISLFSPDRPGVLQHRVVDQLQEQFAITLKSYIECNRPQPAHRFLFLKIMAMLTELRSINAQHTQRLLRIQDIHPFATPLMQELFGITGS
Retinoic acid receptor alpha (Homo sapiens), sequence (P10276 whole entry, looked up, the tested form may be a part): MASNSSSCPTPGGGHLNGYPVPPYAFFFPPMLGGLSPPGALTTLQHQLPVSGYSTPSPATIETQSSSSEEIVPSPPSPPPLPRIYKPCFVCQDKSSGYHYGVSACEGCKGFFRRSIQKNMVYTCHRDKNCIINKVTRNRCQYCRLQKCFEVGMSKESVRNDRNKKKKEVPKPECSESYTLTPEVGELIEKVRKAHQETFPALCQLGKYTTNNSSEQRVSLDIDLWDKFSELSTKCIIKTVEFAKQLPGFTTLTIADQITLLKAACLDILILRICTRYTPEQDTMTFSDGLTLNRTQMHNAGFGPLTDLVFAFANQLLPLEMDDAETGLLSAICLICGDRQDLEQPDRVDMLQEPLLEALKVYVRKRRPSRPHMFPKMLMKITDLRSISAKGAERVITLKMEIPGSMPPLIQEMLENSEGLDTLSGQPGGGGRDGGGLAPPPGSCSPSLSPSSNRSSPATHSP
human Retinoic Acid Receptor gamma (RARg), RARG (gene 5916), sequence (P13631 whole entry, looked up, the tested form may be a part): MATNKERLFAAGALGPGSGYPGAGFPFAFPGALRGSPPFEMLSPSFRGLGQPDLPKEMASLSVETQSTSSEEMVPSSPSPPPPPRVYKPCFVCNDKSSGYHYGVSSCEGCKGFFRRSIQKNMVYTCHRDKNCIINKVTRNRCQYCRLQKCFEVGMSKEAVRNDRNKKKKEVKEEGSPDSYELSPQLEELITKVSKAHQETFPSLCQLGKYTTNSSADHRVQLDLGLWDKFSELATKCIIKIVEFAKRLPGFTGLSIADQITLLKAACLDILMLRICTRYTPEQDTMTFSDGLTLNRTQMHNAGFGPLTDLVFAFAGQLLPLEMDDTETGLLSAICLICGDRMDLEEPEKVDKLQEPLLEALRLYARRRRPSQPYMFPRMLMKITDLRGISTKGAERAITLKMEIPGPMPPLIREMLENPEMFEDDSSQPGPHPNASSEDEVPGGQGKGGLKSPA

For `CC(C)=CCO`, the compound was classed as inactive in experiment [1], in experiment [2], in [3], in [4], in experiment [5] and in [6]. In addition, the outcome in experiment [7], in experiment [8], in [9], in experiment [10] and in experiment [11] was inactive.

On to `O=C1C(c2[nH]c3ccc(S(=O)(=O)O)cc3c2O)=Nc2ccc(S(=O)(=O)O)cc21`, for which the outcome in [1], in experiment [2], in [3], in experiment [4], in experiment [5] and in [9] was inactive. The result in experiment [11] was inactive.

On to `CC(C)[C@@H]1CC[C@@H](C)CC1=O`, for which the call in [1], in experiment [2], in experiment [3], in experiment [4], in experiment [5] and in experiment [6] was inactive. Moreover, the outcome in experiment [9] and in [10] was inactive.

`CC1=CCC(O)(C(C)C)CC1` (stereo not drawn): the result in experiment [1], in [2], in experiment [3], in experiment [4], in experiment [5] and in [6] was inactive. Moreover, the compound was classed as inactive in experiment [7], in experiment [9], in experiment [10] and in [11].

Consider `OCCN1CCNCC1`, for which the compound was classed as inactive in experiment [1], in experiment [2], in experiment [3], in experiment [4], in [5] and in experiment [7]. For the same compound, the call in experiment [10] was inactive.

As usually defined, the AC50 is the concentration giving half of the maximal activity seen. Consider `C=CC(=O)OCCn1c(=O)n(CCOC(=O)C=C)c(=O)n(CCOC(=O)C=C)c1=O`, for which the compound was called inactive in [1], in [2], in experiment [9] and in [11]. The AC50 in experiment [3] is 0.811 µM (active); in [4] it was 8.38 µM (active); in [5] it was 24.3 µM (active); in [6], 8.62 µM (active); in [8] it was 8.83 µM (active).

On to `CCOc1ccccc1OCC`, for which the compound was called inactive in [1], in [2], in [3], in experiment [4], in [5] and in experiment [7]. The outcome in experiment [8] and in experiment [9] was inactive.

With `CC1(C)[C@H](C(=O)OCc2cccc(Oc3ccccc3)c2)[C@@H]1C=C(Cl)Cl`, the compound was called inactive in experiment [1], in experiment [2], in [3], in [4], in experiment [5] and in [7]. Besides, the outcome in [9] was inactive.

Turning to `CCCCCC(CO)CCC` (stereo not drawn), the result in experiment [1], in experiment [2], in [3], in experiment [4], in experiment [5] and in [6] was inactive. Besides, the compound was classed as inactive in experiment [7], in [12], in experiment [9], in experiment [13], in experiment [10] and in [11].

`Cc1ccccc1C=O`: the result in [1], in experiment [2], in [3], in experiment [4], in experiment [5] and in [6] was inactive. The call in [7], in experiment [8] and in experiment [10] was inactive. Further, in experiment [9], the AC50 is 20.9 µM (active).

Regarding `CCC(=O)/C=C/C1C(C)=CCCC1(C)C` (stereo not drawn), the compound was classed as inactive in experiment [1], in experiment [2], in experiment [4], in experiment [5], in [6] and in experiment [7]. In addition, the values for the AC50 in experiment [3], in experiment [8] and in experiment [9] were 40.4 µM (active), 21.4 µM (active) and 3.77 µM (active), respectively.

Take `OC[C@H]1O[C@H](O[C@]2(CCl)O[C@H](CCl)[C@@H](O)[C@@H]2O)[C@H](O)[C@@H](O)[C@H]1Cl`: the call in experiment [1], in experiment [2], in experiment [3], in [4], in [14] and in [15] was inactive. The outcome in experiment [16], in [6], in experiment [17] and in experiment [9] was inactive.
